# In the library only some 19% were active in any assay of this set; here they are far more common.
# Shiga toxin inh = Shiga toxin inhibition | inhibition, % at 38.7 µM | Vero cells, Shiga toxin protein synthesis inhibition reporter | AID 2315 | hit rate 9.2% among 290,000; in the data active means inhibition mostly above about 28%, no sharp cut-off; inactive means mostly below about 43%; further: 0% is about no effect
# CHX counter = counter-screen for Shiga toxin inhibitors: cycloheximide protein synthesis inhibition; cell reporter, cycloheximide protein synthesis inhibition counterscreen; max response, %; hit rate 12% among 300,000; AID 2314; in the data active means max response mostly above about 13%, no sharp cut-off; inactive means mostly below about 14%; further: read at 38.3 µM for the half of the compounds with a filed dose; 0% is about no effect
# Pf growth 48h = inhibits P. falciparum growth in the first generation, 48 h. P. falciparum luciferase growth in erythrocytes, 48 h. Potency, µM (series often up to 28.7 µM), inactives show at the top dose activity change, negative = inhibition, actives largely listed as inhibitors. hit rate 5.9% among 310,000. AID 504832; further: potency means the concentration at half of the fitted maximal effect; on the % scale 0 is the no-effect control and ±100 the full control effect
#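 Parasite viability was followed by luminescence of a genomically integrated firefly luciferase. Cultures held 0.1% parasitemia at 2% hematocrit (final), incubated under 5% CO2 at 37 C.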
# MARV entry inh = inhibitors of Marburg virus binding or cell entry | Marburg virus pseudotyped entry inhibition, cell reporter | Potency, µM (doses to about 37.8 µM), inactives show at the top dose activity change, negative = inhibition, hits mostly inhibitors | hit rate 1.8% among 300,000; calls by dose curve; tested in HEK293 cells; further: potency means the concentration at half of the fitted maximal effect; on the % scale 0 is the no-effect control and ±100 the full control effect
# Pf growth 96h = inhibits malaria parasite growth, 96 h. P. falciparum luciferase reporter growth, 96 h. Potency, µM (series often up to 28.7 µM), inactives show at the top dose activity change, negative = inhibition, hits mostly inhibitors. hit rate 6.9% among 320,000. AID 504834; further: potency means the concentration at half of the fitted maximal effect; on the % scale 0 is the no-effect control and ±100 the full control effect
#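 Two-generation exposure (96 h) targets delayed-death phenotype. Reporter parasites carrying integrated firefly luciferase, in red cells at 2% hematocrit and 0.05% parasitemia final, kept at 37 C, 5% CO2; luminescence loss indicates inhibition.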
# LASV entry inh = Lassa virus entry inhibition; Potency, µM (highest dose often 37.9 µM), for the others: top-dose activity change, negative = inhibition, usual class: inhibitors; AID 540256; hit rate 1.2% among 300,000; Lassa virus pseudotype entry inhibition, cell reporter; calls by dose curve; tested in HEK293 cells; further: potency means the concentration at half of the fitted maximal effect; on the % scale 0 is the no-effect control and ±100 the full control effect; nearly all actives have a fitted effect of over 50% in size
# An asterisk follows results filed as active; ? = inconclusive; . = not tested or not shown; [ ] = remark or other dose. Unless noted, the call rests on the fitted dose curve; in most records, active means well fitted inhibition curve with a large enough effect; inconclusive means small, poorly fitted or top-dose-only effect, or another doubt; inactive means no such curve, though single readings can be large or run the other way.
SMILES,Shiga toxin inh,CHX counter,Pf growth 48h,MARV entry inh,Pf growth 96h,LASV entry inh
COCCn1c(C)cc(C(=O)CSc2nc3ccccc3o2)c1C,120*,51*,111%,?,147%,?
CCNC(=S)N1CCc2cc(OC)c(OC)cc2C1COc1ccc(F)cc1 (stereo not drawn),-15,7,?,?,8.3µM*,.
Cc1nc2ccc(NC(=O)c3oc4ccc(F)cc4c3C)cc2s1,.,.,14%,.,16%,.
CC(C)Oc1ccc(Cn2c(=O)oc3ccccc32)cc1,-3,-2,18%,.,23%,.
COc1ccc(CCNC(=O)C2CCCN(c3nn4c(=O)cc(C)nc4s3)C2)cc1OC (stereo not drawn),7,2,?,1%,?,?
CO[C@H]1C=CO[C@@]2(C)Oc3c(C)c(O)c4c(O)c(c(C=NN5CCN(C)CC5)c(O)c4c3C2=O)NC(=O)C(C)=CC=C[C@H](C)[C@H](O)[C@@H](C)[C@@H](O)[C@@H](C)[C@H](OC(C)=O)[C@@H]1C,1,-2,1.2µM*,?,1.2µM*,-19%
CCC(C)n1c(NC(=O)c2ccccc2)c(C#N)c2nc3ccccc3nc21 (stereo not drawn),-14,-2,3.7µM*,?,2.9µM*,?
Cc1cc(N(C)Cc2ccccc2)nc(-c2ccccc2)n1,50,15,0%,?,9%,2%
Cc1cc(C)c(C(=O)CC(=O)c2ccccc2Cl)c(O)c1,22,22*,24%[0.00184 µM],?,?,-11%
CCCCc1nnc(NC(=O)C23CC4CC(CC(NC(C)=O)(C4)C2)C3)s1,-28,0,-2%,13%[46.1 µM],-15%,28%[46.1 µM]
COc1ccc(CN2CSC(=S)N(Cc3ccccc3)C2)cc1,-3,-2,-26%,.,10%,.
Cc1nc2cc(Cc3ccccc3)ccc2o1,.,.,.,-2%,.,?
CC(=O)[C@@]1(O)CC[C@H]2[C@H]3C[C@@H](C)C4=CC(=O)C=C[C@]4(C)[C@@]3(F)[C@@H](O)C[C@]21C,.,.,-18%[12.8 µM],.,?,.
CCc1nc2oc3ccccc3c(=O)c2c(=O)n1CCOC,-1,-1,.,20%,?,6%
C/C(=N/NC(=O)c1ccc2c(c1)OCO2)c1cccc(NC(=O)C(C)(C)C)c1,60,21,11%,-1%[46.1 µM],-5%[5.75 µM],8%
CCCN1C(=O)c2ccc(C(=O)Nc3ccccc3C(=O)O)cc2C1=O,46,16*,2%[0.00184 µM],?,2%,21%[46.1 µM]
COc1ccc(CNCC2COc3ccccc3O2)cc1 (stereo not drawn),28,22*,11%,.,30%,.
CCc1ccc(NC(=O)c2cc(CC(C)C)on2)cc1,39*,33*,88%,.,?,.
Cc1cc(NC(=O)c2cccs2)ncc1NC(=O)C(C)(C)C,.,32*,282%,?,-7%,?
OC(CN1CCN(c2ccc(F)cc2)CC1)c1ccc(Cl)cc1 (stereo not drawn),-7,-2,.,?,13µM*,10%[46.1 µM]
COc1ccc(C(=O)c2coc3ccc(O)cc23)cc1,43*,46*,-31%,.,-6%,.
O=C(O)C1C2CCC(C2)C1C(=O)Nc1ccccc1 (stereo not drawn),.,.,.,-17%,.,?
Cc1ccccc1NC(=O)NCCCN1CCN(c2ccccc2)CC1,-15,1,.,?,2.3µM*,13%
Cc1c(-n2cc(C(=O)O)c(=O)c3cc(F)c(N4CCCC(O)C4)c(F)c32)c(=O)n(-c2ccccc2)n1C (stereo not drawn),17,0,?,20%,-16%,4%
CCN(CC)S(=O)(=O)c1ccc(N2CCCCC2)c(NC(=O)C2=COCCO2)c1,.,.,1.9µM*,?,1.5µM*,?
Cc1cccc(N2C(=O)C=CC2=O)c1,.,.,.,?,.,-24%[46.1 µM]
COc1cc(/C=N/N=C2/NC(=O)C(Cc3ccccc3)S2)ccc1O (stereo not drawn),99*,33*,-26%,?,?,?
COC(=O)/C=C1\C(=O)N(c2nc3ccc(OC)cc3s2)C(=S)N1c1ccc(F)cc1,-10,1,18%,.,31%,.
Cc1ccc(S(=O)(=O)N2CCOCC2)cc1C(=O)NC1CCCC(C)C1C (stereo not drawn),.,.,?,?,-17%,-5%
CCCSc1nsc(NC(=O)C(c2ccccc2)c2ccccc2)n1,-6,10,.,?,?,?
